Screens (PubChem BioAssay)
TLR4 MyD88 comp = inhibitors of human TLR4-MyD88 binding; O00206+Q99836; HeLa CL3-4 TLR4/MyD88 BLA complementation, FRET ratio; inhibition, % at 8.4 µM; 0.18% of 200,000 active; AID 861; in the data active = inhibition above about 25%;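 also: 0% = vehicle and 100% = reference inhibitor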
TLR9-MyD88 block = TLR9-MyD88 interaction inhibition; 0.21% of 340,000 active; Q9NR96+Q99836; inhibition, % at 4.98 µM; AID 504734; CHO BLA complementation TLR9-MyD88, CCF4 FRET ratio;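 active = inhibition above the mean over all tested compounds plus 3 SD, cut at about 21% in these data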;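 also: 0% = DMSO only wells and 100% = clavulanate BLA inhibitor control wells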
ABHD5 PLIN5 PPI = ABHD5-PLIN5 protein interaction inhibition | Q00G26+Q8WTS1 | Split G. princeps luciferase complementation, luminescence, 4 h | inhibition, % at 4 µM | 0.78% of 360,000 active;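 active = inhibition above the mean inhibition across every tested compound plus 3 SD, cut at about 22% in these data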;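 also: 0% = DMSO only wells and the 100% control is not disclosed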
Target sequence (Q00G26 whole entry, looked up): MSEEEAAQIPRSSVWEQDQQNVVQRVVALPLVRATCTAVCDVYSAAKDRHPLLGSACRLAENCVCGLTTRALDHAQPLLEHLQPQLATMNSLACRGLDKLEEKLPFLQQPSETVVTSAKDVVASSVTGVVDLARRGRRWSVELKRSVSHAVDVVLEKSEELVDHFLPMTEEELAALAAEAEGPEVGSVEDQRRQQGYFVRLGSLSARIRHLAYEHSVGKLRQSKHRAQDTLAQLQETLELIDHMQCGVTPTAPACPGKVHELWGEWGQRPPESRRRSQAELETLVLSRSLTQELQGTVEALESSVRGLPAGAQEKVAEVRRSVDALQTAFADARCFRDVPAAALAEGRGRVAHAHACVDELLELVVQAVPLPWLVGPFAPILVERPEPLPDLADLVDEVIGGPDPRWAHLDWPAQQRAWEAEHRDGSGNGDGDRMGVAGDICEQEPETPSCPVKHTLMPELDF
Target sequence (Q8WTS1 whole entry, looked up): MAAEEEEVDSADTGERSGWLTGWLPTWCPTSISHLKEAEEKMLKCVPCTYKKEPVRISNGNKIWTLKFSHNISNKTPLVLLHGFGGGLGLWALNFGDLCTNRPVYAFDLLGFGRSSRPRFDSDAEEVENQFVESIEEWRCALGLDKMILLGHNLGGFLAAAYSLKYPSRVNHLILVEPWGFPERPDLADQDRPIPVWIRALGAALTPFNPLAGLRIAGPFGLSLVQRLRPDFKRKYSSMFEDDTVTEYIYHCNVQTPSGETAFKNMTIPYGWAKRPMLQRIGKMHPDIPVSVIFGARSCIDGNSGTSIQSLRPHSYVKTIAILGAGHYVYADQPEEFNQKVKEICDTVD
NOD2-RIPK2 inh = inhibitors of human NOD2-RIPK2 interaction. O43353. CHO BLA complementation NOD2-RIPK2, CCF4 ratio. inhibition, % at 4.98 µM. 0.38% of 360,000 active. AID 624267; in the data active = inhibition above about 21%;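 also: 0% = vehicle only and 100% = reference blocker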
TLR4-MyD88 conf = TLR4-MyD88 interaction inhibition confirmed; shares compounds with TLR4 MyD88 comp; HeLa CL3-4 BLA complementation, CCF4 FRET ratio; inhibition, % at 8.4 µM; 50% of 350 active; AID 941;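 active = mean inhibition across three repeat runs above about 25% carried over from the earlier screen, limit read from the data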;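 also: plate controls were DMSO only for no effect and clavulanic acid blocking BLA at full dose for full effect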
BLA inhibitor ct = beta-lactamase inhibition flagged in TLR4-MyD88 counter-screen. shares compounds with TLR4 MyD88 comp. 63% of 350 active. inhibition, % at 8.4 µM. HeLa BLA reporter, CCF4 FRET ratio;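 active = mean inhibition over three repeats above about 26% taken from the earlier screen, limit read from the data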;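 also: HeLa cells stably expressing beta-lactamase reporter as counterscreen for TLR4-MyD88 inhibitors; 0% = DMSO and 100% = clavulanic acid full inhibition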
TLR9-MyD88 conf = TLR9-MyD88 interaction inhibition, confirmation; shares compounds with TLR9-MyD88 block; CHO TLR9/MyD88 BLA complementation, CCF4 FRET ratio; inhibition, % at 4.98 µM; 51% of 680 active;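 active = mean inhibition across three repeats above about 21% taken from the earlier screen, limit read from the data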;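 also: blue over green emission ratio reports constitutive TLR9 MyD88 association via BLA complementation; 0% = DMSO vehicle wells and 100% = clavulanate BLA inhibitor wells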
BLA nonselective = beta-lactamase reporter inhibition, counter-screen artifact | 7% of 680 active | shares compounds with TLR9-MyD88 block | inhibition, % at 4.98 µM | AID 540251 | CHO-BLA cells, CCF4 FRET ratio, BLA reporter;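 active = mean inhibition above a 50% cutoff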;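 also: counterscreen of TLR9-MyD88 hits on CMV-driven BLA in CHO-K1 cells; 0% = DMSO alone and 100% = clavulanate blocking BLA; higher means less blue over green ratio so more BLA blockade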
TLR9 CHO tox = counter-screen for TLR9-MyD88 inhibitors: cytotoxicity in CHO cells; shares compounds with TLR9-MyD88 block; luminescence; inhibition, % at 4.98 µM; 39% of 680 active; AID 588336; in the data active = inhibition above about 11%
ABHD5 PLIN5 conf = confirmation of human ABHD5-PLIN5 interaction inhibitors. 67% of 2,200 active. inhibition, % at 4 µM. biochemical ABHD5-PLIN5 interaction, luminescence. shares compounds with ABHD5 PLIN5 PPI; in the data active = inhibition above about 23%;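 also: 0% = DMSO vehicle wells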
HNF4 counter = counter-screen for ABHD5-PLIN5 inhibitors: HNF4 split-luciferase; shares compounds with ABHD5 PLIN5 PPI; inhibition, % at 4 µM; 77% of 2,200 active; AID 651674; HNF4 dimerization, luminescence, biochemical;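 active = mean inhibition across replicate wells exceeding the computed hit threshold, cut at about 13% in these data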;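 also: light from luciferase halves that rejoin when HNF4 fusion proteins dimerize; 0% = DMSO only wells and the 100% control is not given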
Active calls of the source: *; x = not tested or not shown. Only some compounds are listed: those with a hit (about 1.2% of all), similar ones and a draw of the others.

SMILES	TLR4 MyD88 comp	TLR9-MyD88 block	ABHD5 PLIN5 PPI	NOD2-RIPK2 inh	TLR4-MyD88 conf	BLA inhibitor ct	TLR9-MyD88 conf	BLA nonselective	TLR9 CHO tox	others
COc1cccc(-c2ccc3c(N)c(C(=O)NC4CC4)sc3n2)c1	x	12.2	-4.1	4.5	x	x	x	x	x
NC(=O)c1c(NC(=O)C2COc3ccccc3O2)sc2c1CCN(Cc1ccccc1)C2 (stereo not drawn)	-6.4	-20.1	-5.1	-6.1	x	x	x	x	x
Cc1ccc(S(=O)(=O)N[C@H](C(=O)Oc2ccc3c(C(F)(F)F)cc(=O)oc3c2)c2ccccc2)cc1	32.3*	55.3*	-4.6	58.3*	43.1*	55.5*	32.8*	39.7	-0.7
Cc1cc(C=C2C(=O)c3ccccc3C2=O)c(C)n1-c1ccccc1	9.6	-0.3	-2.2	-3.4	x	x	x	x	x
Nc1c(C(=O)Nc2nc3ccccc3s2)sc2nc(-c3cccs3)ccc12	64.8*	25.4*	-1.2	-7.9	47.5*	77.1*	48.1*	48.1	41.8*
COc1c(O)ccc(/C=N\NC(=O)c2ccc3c(c2)OCO3)c1[N+](=O)[O-]	x	-6.3	-2.1	-3.2	x	x	x	x	x
COc1ccc(C2C=C(c3ccccc3)Nc3nc(CCCO)nn32)cc1 (stereo not drawn)	26.0*	x	x	x	26.5*	38.0*	x	x	x
O=C(Nc1nccs1)c1cccc(N2C(=O)c3cccc4c([N+](=O)[O-])ccc(c34)C2=O)c1	28.1*	0.5	0.7	-4.2	21.1	32.2*	x	x	x
Cn1c(=O)n(CCO)c(=O)c2c1nc(Br)n2Cc1ccccc1	x	-1.2	-0.8	-0.4	x	x	x	x	x
CC(C)C(C(=O)OCC(=O)c1ccccc1)N1C(=O)C2C3C=CC(C3)C2C1=O (stereo not drawn)	13.6	-7.0	-10.2	-3.6	x	x	x	x	x
CSCCC(C(=O)OCC(=O)c1ccc(C)c(C)c1)N1C(=O)c2cc(Cl)c(Cl)cc2C1=O (stereo not drawn)	-11.4	21.6*	-4.9	-8.5	x	x	-0.9	-2.7	1.9
O=C(NCCNC(=O)c1ccc([N+](=O)[O-])cc1)c1ccncc1	3.3	9.8	-6.6	-5.9	x	x	x	x	x
COc1ccc(C(=O)c2sc3nc(-c4ccc(OC)cc4)ccc3c2N)cc1	-1.7	20.8*	-10.8	4.0	x	x	44.9*	44.9	-0.5
CC(C)(C)c1cc(CCC(=O)NN)cc(C(C)(C)C)c1O	-6.2	-4.5	3.0	-20.2	x	x	x	x	x
COCCNc1nc(SCC(=O)N2CCN(c3ccccc3OC)CC2)nc2ccccc12	25.1*	0.6	1.8	-2.9	-6.6	-2.7	x	x	x
COc1ccccc1NC(=O)c1sc2nc(-c3ccco3)ccc2c1N	26.1*	42.0*	4.8	33.7*	20.8	51.5*	34.0*	33.6	3.4
COc1cc(/C=C/c2[nH]c(=O)[nH]c(=O)c2[N+](=O)[O-])ccc1OCCC(C)C	-0.3	8.5	-1.1	-2.8	x	x	x	x	x
CC1C/C(=C/c2cccn2C)C(=O)/C(=C/c2cccn2C)C1 (stereo not drawn)	54.5*	37.4*	42.0*	-3.5	32.0*	60.5*	40.7*	40.1	0.7	ABHD5 PLIN5 conf=17.6;HNF4 counter=53.7*
O=C(Nc1c2c(nn1-c1ccccc1)CS(=O)(=O)C2)c1ccccc1Br	x	22.9*	-0.8	8.6	x	x	8.4	9.8	-1.1
O=C(/C=C/c1c[nH]c2ccccc12)c1cccc2ccccc12	32.9*	35.7*	10.0	19.6	21.8	46.7*	23.3*	22.7	8.1
Cc1cccc(N2C(=O)/C(=C\c3ccc(C(=O)O)cc3)c3ccccc3C2=O)c1	44.7*	19.4	-4.6	3.7	31.8*	35.4*	x	x	x
CN1/C(=C/C(=O)c2nc(S(C)(=O)=O)ncc2Cl)C(C)(C)c2ccccc21	35.8*	43.6*	68.7*	70.4*	29.0*	17.7	45.6*	24.6	98.8*
O=C(N/N=C/c1cccc2ccccc12)c1cc2ccccc2o1	x	22.8*	0.8	-5.0	x	x	3.4	-1.7	4.4
COc1ccc(Cl)cc1NC(=O)CN(C)C(=O)c1cn2ccccc2n1	x	-3.1	5.0	-5.1	x	x	x	x	x
N#Cc1c(-c2cccs2)nc(SCC(=O)c2cccs2)[nH]c1=O	-2.9	-9.8	5.0	1.1	x	x	x	x	x
SMILES	TLR4 MyD88 comp	TLR9-MyD88 block	ABHD5 PLIN5 PPI	NOD2-RIPK2 inh	TLR4-MyD88 conf	BLA inhibitor ct	TLR9-MyD88 conf	BLA nonselective	TLR9 CHO tox	others
c1ccc(-c2ccc3nncn3c2)cc1	x	x	1.7	-0.6	x	x	x	x	x
CCOC(=O)N1C2c3ccccc3C(c3ccccc32)N1C(=O)OCC	x	3.2	1.8	0.6	x	x	x	x	x
CN(C)/C=C1\C=C2C(=O)c3ccccc3N2C1=O	x	22.7*	1.1	0.6	x	x	6.8	8.3	-1.4
O=C1c2ccccc2NC(c2ccc(-c3cccc([N+](=O)[O-])c3)o2)N1O (stereo not drawn)	1.9	21.5*	4.9	2.6	x	x	7.9	7.4	43.1*
CCN(CC)c1ccc2cc(-c3nc4ccccc4[nH]3)c(=O)oc2c1	39.6*	37.1*	-22.0	44.7*	64.1*	78.3*	x	x	x
CCOC(=O)c1ccc(N2CCOCC2)c(NC(=O)c2ccc3c(c2)OCO3)c1	x	9.4	15.4	-2.8	x	x	x	x	x
O=C(OCCN1C(=O)c2cccc3c(N4CCOCC4)ccc(c23)C1=O)c1ccc(Cl)cc1Cl	40.5*	37.6*	-4.0	6.9	58.2*	85.8*	67.7*	69.2*	29.2*
CCOC(=O)CN1C(=O)S/C(=C/C=C/c2ccc(N(C)C)cc2)C1=O	10.3	-1.3	-1.6	-1.3	x	x	x	x	x
NC(=O)C1(c2ccccc2)OC1c1ccccc1 (stereo not drawn)	x	-22.3	1.7	-1.9	x	x	x	x	x
CN(CC(=O)Nc1ccccc1Cl)C(=O)Cn1cc(C(F)(F)F)ccc1=O	x	-1.2	4.2	-5.6	x	x	x	x	x
CN1/C(=C\C(=O)c2cncc(Br)c2)C(C)(C)c2ccccc21	15.9	21.5*	-6.1	13.9	x	x	10.1	13.9	25.6*
Cc1cc(C)c2c(=O)n(CC(=O)Nc3ccc(Br)c(C)c3)sc2n1	x	11.3	6.7	-6.3	x	x	x	x	x
O=C(/C=C/c1ccc(-c2ccccc2)o1)c1ccccc1	17.4	7.9	11.5	8.9	x	x	x	x	x
